Binding signal data for 11 sequences are collected here from PMC5700166.

Positions count from the first letter of the chain named.

What all share (assay): protein-binding microarray (PBM); PBM: ~300 nM protein, 6 mM HEPES pH 7.8, 80 mM KCl, 0.5 mM EDTA, 0.5 mM EGTA, 6% glycerol, 35 ng/ul poly-dIdC, 1% milk, 1 h, room temperature; Ap Aiptasia and Nv Nematostella (sea anemones) / Co Capsaspora / Aq Amphimedon (sponge) / Dm Drosophila / Hu human; RHD is the Rel homology domain; high values mean tight binding
Common to all, as to conditions: dsDNA, one strand shown

The target of experiment [1] is T1, GST-Ap-NF-kB RHD (Exaiptasia pallida (Aiptasia), UniProt A0A913YAJ5 2-422).
T1 sequence: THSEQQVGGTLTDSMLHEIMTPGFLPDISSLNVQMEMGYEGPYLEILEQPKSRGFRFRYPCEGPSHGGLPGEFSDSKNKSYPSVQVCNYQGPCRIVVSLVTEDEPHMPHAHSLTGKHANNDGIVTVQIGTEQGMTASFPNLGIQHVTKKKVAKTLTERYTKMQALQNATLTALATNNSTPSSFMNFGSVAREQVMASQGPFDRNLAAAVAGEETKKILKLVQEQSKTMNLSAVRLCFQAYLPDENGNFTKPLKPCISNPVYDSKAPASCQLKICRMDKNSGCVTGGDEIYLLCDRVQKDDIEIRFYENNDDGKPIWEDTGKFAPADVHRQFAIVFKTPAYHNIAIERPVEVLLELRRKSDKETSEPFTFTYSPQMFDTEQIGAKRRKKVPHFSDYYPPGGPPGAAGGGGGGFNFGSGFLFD

Experiment [2] addresses T2, GST-Nv-NF-kB (Cys allele) (Nematostella vectensis, UniProt E5G601 2-411).
T2 sequence: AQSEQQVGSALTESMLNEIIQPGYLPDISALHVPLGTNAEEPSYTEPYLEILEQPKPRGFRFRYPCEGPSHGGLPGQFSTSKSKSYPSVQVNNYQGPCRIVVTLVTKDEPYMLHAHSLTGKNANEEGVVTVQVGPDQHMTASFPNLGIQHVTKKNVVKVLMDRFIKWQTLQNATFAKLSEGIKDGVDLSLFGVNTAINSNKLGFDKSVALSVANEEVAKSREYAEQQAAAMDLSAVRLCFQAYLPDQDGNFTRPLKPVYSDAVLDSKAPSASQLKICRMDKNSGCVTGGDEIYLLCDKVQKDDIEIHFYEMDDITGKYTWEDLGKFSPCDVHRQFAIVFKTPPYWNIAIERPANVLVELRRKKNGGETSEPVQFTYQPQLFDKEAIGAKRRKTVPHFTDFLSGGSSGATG

In experiment [3] the target is T3, GST-Nv-NF-kB (Ser allele) (Nematostella vectensis, UniProt A7UNT2 2-411).
T3 sequence: T2 sequence with Q21R, C66S, S207N, E215Q, V217A, E225K, A268E, D399E

The target in experiment [4] is T4, GST-Co-NF-kB (Capsaspora owczarzaki, UniProt F1ARL5 200-546).
T4 sequence: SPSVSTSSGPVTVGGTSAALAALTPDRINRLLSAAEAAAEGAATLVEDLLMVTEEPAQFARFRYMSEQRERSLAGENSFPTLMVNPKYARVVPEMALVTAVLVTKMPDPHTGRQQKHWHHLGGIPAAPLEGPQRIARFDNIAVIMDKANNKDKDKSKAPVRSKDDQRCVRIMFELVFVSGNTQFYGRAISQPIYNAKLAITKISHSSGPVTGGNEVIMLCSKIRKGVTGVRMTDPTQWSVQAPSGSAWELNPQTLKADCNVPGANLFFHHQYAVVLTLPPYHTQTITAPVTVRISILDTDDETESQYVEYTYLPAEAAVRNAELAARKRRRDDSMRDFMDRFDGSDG

For experiment [5], the target named is T5, GST-Dm-Relish (Drosophila melanogaster, UniProt Q94527 99-473).
T5 sequence: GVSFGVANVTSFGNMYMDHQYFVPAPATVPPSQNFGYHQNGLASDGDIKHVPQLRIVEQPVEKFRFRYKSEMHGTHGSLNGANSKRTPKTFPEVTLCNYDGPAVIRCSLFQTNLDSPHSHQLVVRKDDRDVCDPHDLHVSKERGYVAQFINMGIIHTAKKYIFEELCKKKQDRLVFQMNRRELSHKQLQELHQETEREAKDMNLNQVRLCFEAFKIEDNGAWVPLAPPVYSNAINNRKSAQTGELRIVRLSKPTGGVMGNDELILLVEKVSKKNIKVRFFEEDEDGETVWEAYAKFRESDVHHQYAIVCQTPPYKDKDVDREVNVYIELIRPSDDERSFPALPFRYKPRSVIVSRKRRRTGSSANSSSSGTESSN

The target in experiment [6] is T6, GST-Aq-NF-kB (Amphimedon queenslandica, UniProt A9Y5G7 2-389).
T6 sequence: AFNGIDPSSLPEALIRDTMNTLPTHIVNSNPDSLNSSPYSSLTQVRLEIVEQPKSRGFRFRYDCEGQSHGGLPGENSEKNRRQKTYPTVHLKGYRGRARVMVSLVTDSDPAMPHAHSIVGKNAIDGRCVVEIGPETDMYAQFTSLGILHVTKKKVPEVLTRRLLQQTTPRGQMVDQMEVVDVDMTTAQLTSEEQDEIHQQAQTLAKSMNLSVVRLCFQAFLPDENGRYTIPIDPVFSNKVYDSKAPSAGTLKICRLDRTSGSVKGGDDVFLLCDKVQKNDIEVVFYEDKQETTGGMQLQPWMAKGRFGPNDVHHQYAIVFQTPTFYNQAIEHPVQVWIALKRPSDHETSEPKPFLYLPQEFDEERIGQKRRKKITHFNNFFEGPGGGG

Experiment [7] has as its target GST-Hu-p50 (Homo sapiens, UniProt P19838 7-356).

Chain of GST-Hu-p50 (P19838 7-356): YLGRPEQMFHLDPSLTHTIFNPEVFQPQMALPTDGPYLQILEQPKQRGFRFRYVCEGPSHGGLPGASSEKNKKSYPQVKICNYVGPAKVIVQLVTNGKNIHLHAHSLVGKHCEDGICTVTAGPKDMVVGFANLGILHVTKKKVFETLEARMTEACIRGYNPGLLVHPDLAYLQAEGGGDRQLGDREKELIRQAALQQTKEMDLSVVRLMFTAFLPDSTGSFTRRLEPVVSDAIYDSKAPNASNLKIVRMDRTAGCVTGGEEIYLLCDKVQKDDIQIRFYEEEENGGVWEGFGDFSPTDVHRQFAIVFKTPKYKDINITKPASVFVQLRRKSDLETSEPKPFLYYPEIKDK

Take “CCGATTAACATCAAATTTCCCACTGATGTTAATCGGGTCTTGATTCGCTTGACGCTGCTG”: the binding signal turned out to be 2.73 z-score in experiment [1]; 4.26 z-score in experiment [2]; 4.5 z-score in experiment [3]; 4.39 z-score in experiment [4]; 3.33 z-score in experiment [5]; 4.27 z-score in experiment [6]. In addition, in experiment [7], the binding signal is 4.02 z-score.

For the sequence “CCGATTAACATCAAGATTTCCCATGATGTTAATCGGGTCTTGATTCGCTTGACGCTGCTG”, the binding signal in experiment [1] worked out at 2.43 z-score; in experiment [2], 4.42 z-score; in experiment [3], 4.61 z-score; in experiment [4] it was 4.11 z-score; in experiment [5], 2.29 z-score; in experiment [6], 3.35 z-score. In experiment [7], this sequence displayed a binding signal of 3.33 z-score.

For the sequence “CCGATTAACATCAGGCAGTCCCCTGATGTTAATCGGGTCTTGATTCGCTTGACGCTGCTG”, the binding signal in experiment [1] came out at 5.54 z-score; in experiment [2], 4.49 z-score; in experiment [3], 3.59 z-score; in experiment [4], 1.33 z-score; in experiment [5], 4.55 z-score; in experiment [6], 5.52 z-score. The binding signal in experiment [7] was 4.48 z-score.

Consider “CCGATTAACATCAAATTTTCCCGTGATGTTAATCGGGTCTTGATTCGCTTGACGCTGCTG”, for which the binding signal in experiment [1] was determined as 4.26 z-score; in experiment [2], 6.26 z-score; in experiment [3] it was 7.05 z-score; in experiment [4], 6.38 z-score; in experiment [5], 3.36 z-score; in experiment [6] it was 5.86 z-score. This sequence showed a binding signal in experiment [7] of 4.58 z-score.

Consider “CCGATTAACATCAAAATATTCCCTGATGTTAATCGGGTCTTGATTCGCTTGACGCTGCTG”, for which the binding signal in experiment [1] was determined as 6.25 z-score; in experiment [2], 7.36 z-score; in experiment [3], 7.68 z-score; in experiment [4], 4.81 z-score; in experiment [5] it was 4.34 z-score; in experiment [6], 6.27 z-score. In addition, in experiment [7], the binding signal turned out to be 4.33 z-score.

“CCGATTAACATCAAAAACTTCCCTGATGTTAATCGGGTCTTGATTCGCTTGACGCTGCTG”: the binding signal in experiment [1] was 5.3 z-score; in experiment [2] it was 5.84 z-score; in experiment [3] it was 6.81 z-score; in experiment [4], 3.89 z-score; in experiment [5], 5.16 z-score; in experiment [6], 6.27 z-score. This sequence also gave a binding signal in experiment [7] of 4.68 z-score.

As for “CCGATTAACATCACACTTTCCCCTGATGTTAATCGGGTCTTGATTCGCTTGACGCTGCTG”, the binding signal in experiment [1] came out at 6.32 z-score; in experiment [2] it was 6.92 z-score; in experiment [3] it was 8.7 z-score; in experiment [4], 7.06 z-score; in experiment [5], 2.75 z-score; in experiment [6] it was 4.81 z-score. This sequence returned a binding signal in experiment [7] of 5.3 z-score.

Consider “CCGATTAACATCAAATACTCCCCTGATGTTAATCGGGTCTTGATTCGCTTGACGCTGCTG”, for which the binding signal in experiment [1] was 6.1 z-score; in experiment [2] it was 5.48 z-score; in experiment [3], 6.09 z-score; in experiment [4] it was 6.89 z-score; in experiment [5] it was 3.34 z-score; in experiment [6] it was 5.29 z-score. Moreover, the binding signal in experiment [7] is 4.01 z-score.

Consider “CCGATTAACATCAGGAATCCCCCTGATGTTAATCGGGTCTTGATTCGCTTGACGCTGCTG”, for which the binding signal amounted to 10.9 z-score in experiment [1]; 10.2 z-score in experiment [2]; 9.39 z-score in experiment [3]; 5.73 z-score in experiment [4]; 10.2 z-score in experiment [5]; 9.58 z-score in experiment [6]. Besides, in experiment [7], the binding signal turned out to be 7.57 z-score.

For “CCGATTAACATCAAATTCCCCCTTGATGTTAATCGGGTCTTGATTCGCTTGACGCTGCTG”, the binding signal is 9.34 z-score in experiment [1]; 10.3 z-score in experiment [2]; 11 z-score in experiment [3]; 8.93 z-score in experiment [4]; 8.62 z-score in experiment [5]; 8.5 z-score in experiment [6]. The sequence further came in with a binding signal in experiment [7] of 8.06 z-score.

Turning to “CCGATTAACATCACGGGATTCCCTGATGTTAATCGGGTCTTGATTCGCTTGACGCTGCTG”, the binding signal in experiment [1] was 6.4 z-score; in experiment [2], 6.23 z-score; in experiment [3] it was 5.14 z-score; in experiment [4], 2.93 z-score; in experiment [5] it was 10.2 z-score; in experiment [6] it was 7.3 z-score. The sequence further showed a binding signal in experiment [7] of 4.17 z-score.
